The source of these data is PubChem BioAssay (EPA / NIEHS).

Test [1] in a line: ATG_CRE_CIS: Attagene CIS-FACTORIAL HepG2 Assay for human cAMP Responsive Element (CRE) binding protein 3 (AID 2282926). Conditions: HepG2 CRE cis-reporter, Attagene multiplexed mRNA; actives raise or lower the signal. In a few lines: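 Liver-derived HepG2, transfected with a CRE-containing reporter panel, exposed 24 h; transcript levels sized and quantified by capillary electrophoresis of labelled amplicons; signal changes either way referenced to vehicle.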

The target of test [2] is CCAAT/enhancer-binding protein beta (Homo sapiens) (UniProt P17676). Kind of test: ATG_C_EBP_CIS: Attagene CIS-FACTORIAL HepG2 Assay for human CCAAT/Enhancer Binding Protein (C/EBP) beta (AID 2282927). Conditions: HepG2 Attagene cis-factorial transcription factor reporter; actives raise or lower the signal. In a few lines:
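Following a 24 h incubation with test chemical, transfected HepG2 cells yielded RNA whose reporter transcripts were quantified by RT-PCR and fluorescent capillary electrophoresis, with DMSO serving as baseline for bidirectional fitting.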

The target of test [3] is Aryl hydrocarbon receptor (Homo sapiens) (UniProt P35869). Kind of test: ATG_Ahr_CIS: Attagene CIS-FACTORIAL HepG2 Assay for human Aryl Hydrocarbon Receptor (Ahr) (AID 2282930). Conditions: HepG2 AhR cis-factorial reporter transcription; actives raise or lower the signal. The procedure, abridged:
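Values derive from bidirectional fitting against DMSO negative control. Underlying signal: cis-element reporter mRNA in transiently transfected HepG2, harvested 24 h post-dose and measured by RT-PCR plus capillary electrophoresis.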

A short description of test [4]: ATG_AP_1_CIS: Attagene CIS-FACTORIAL HepG2 Assay for human Activator Protein 1 (AP-1) (AID 2282931). Conditions: HepG2 Attagene cis-factorial AP-1 reporter mRNA; actives raise or lower the signal. In a few lines:
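After 24 h incubation with test chemical, RNA from transfected HepG2 cells was reverse-transcribed, amplified, fluorescently labelled and digested before capillary electrophoresis. Reporters were driven by cis-regulatory promoters; activity fitted bidirectionally versus DMSO.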

Test [5] in a line: ATG_BRE_CIS: Attagene CIS-FACTORIAL HepG2 Assay for human Bone Morphogenetic Protein (BMP) Response Element (BRE) (AID 2282933). Conditions: HepG2 BMP response element reporter, Attagene transcription factor profiling; actives raise or lower the signal. The procedure, abridged: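 HepG2 cells transiently transfected with CIS reporter units (endogenous TF activity, BMP response element), dosed 24 h. Reporter mRNA quantified by RT-PCR, fluorescent labelling and capillary electrophoresis; bidirectional fit vs DMSO baseline.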

A short description of test [6]: ATG_E_Box_CIS: Attagene CIS-FACTORIAL HepG2 Assay for human Enhancer Box (E-box) (AID 2282936). Conditions: HepG2 E-box cis-reporter transcription, actives raise or lower the signal. In a few lines: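 Endogenous transcription factor activity was sensed in human HepG2 liver cells through transfected cis-promoter reporter units. After 24 h of dosing, total RNA was reverse-transcribed and reporter cDNA resolved by capillary electrophoresis.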

Test [7] can be described thus: ATG_M_19_CIS: Attagene CIS-FACTORIAL HepG2 Assay for M19 Transcription Factor (Internal Marker) (AID 2282939). Conditions: HepG2 Attagene CIS-FACTORIAL M19 internal marker reporter; actives raise or lower the signal. The procedure, abridged: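 HepG2 cells transiently transfected with cis-regulated multiplexed reporter units, dosed 24 h. Reporter mRNA quantified by RT-PCR and capillary electrophoresis; internal background marker fitted bidirectionally versus DMSO.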

The nature of test [8]: ATG_GLI_CIS: Attagene CIS-FACTORIAL HepG2 Assay for human Zinc Finger Protein GLI1 (AID 2282945). Conditions: HepG2, Attagene cis-factorial reporter mRNA, GLI element; actives raise or lower the signal. In a few lines:
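HepG2 cells transiently transfected with cis-promoter multiplexed reporter units report endogenous transcription factor activity. After 24 h chemical exposure, reporter mRNA was quantified by RT-PCR, 6-FAM labelling, HpaI digestion and capillary electrophoresis, with bidirectional fitting against DMSO.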

A short description of test [9]: ATG_M_06_CIS: Attagene CIS-FACTORIAL HepG2 Assay for M06 Transcription Factor (Internal Marker) (AID 2282950). Conditions: HepG2 Attagene CIS-FACTORIAL M06 internal marker reporter; actives raise or lower the signal. The procedure, abridged:
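Internal background marker within multiplexed cis-reporter HepG2 system. Cells transiently transfected, dosed 24 h; reporter mRNA measured by RT-PCR, HpaI digestion and capillary electrophoresis. Bidirectional fit relative to DMSO.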

The target of test [10] is Hypoxia-inducible factor 1-alpha (Homo sapiens) (UniProt Q16665). Kind of test: ATG_HIF1a_CIS: Attagene CIS-FACTORIAL HepG2 Assay for human Hypoxia Inducible Factor 1 (HIF1A) (AID 2282951). Conditions: HepG2 Attagene cis-factorial HIF1a reporter transcription; actives raise or lower the signal. The procedure, abridged: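 Endogenous-TF cis reporter readout, human HepG2 cells, 24 h incubation; mRNA detected via RT-PCR and capillary electrophoresis fluorescence; DMSO-normalised bidirectional fitting.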

In test [11] the target is Hepatocyte nuclear factor 6 (Homo sapiens) (UniProt Q9UBC0). Kind of test: ATG_HNF6_CIS: Attagene CIS-FACTORIAL HepG2 Assay for human Hepatocyte Nuclear Factor 6 (HNF6) (AID 2282952). Conditions: HepG2 Attagene cis-factorial HNF6 reporter transcription; actives raise or lower the signal. The procedure, abridged:
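Twenty-four-hour chemical treatment of reporter-transfected HepG2 cells precedes RNA isolation, DNase-treated reverse transcription and PCR of reporter sequences. Labelled fragments are sized by capillary electrophoresis and fitted bidirectionally versus DMSO.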

Test [12] deals with Heat shock factor protein 1 (Homo sapiens) (UniProt Q00613). Kind of test: ATG_HSE_CIS: Attagene CIS-FACTORIAL HepG2 Assay for human Heat Shock Transcription Factor 1 (HSE) (AID 2282953). Conditions: HepG2 HSE cis-reporter, Attagene RNA transcription; actives raise or lower the signal. The procedure, abridged:
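HepG2 cells transfected with cis-promoter reporter units sensing endogenous transcription factor activity; reporter mRNA quantified 24 h post-dose by RT-PCR and capillary electrophoresis of 6-FAM-labelled products. Bidirectional fitting against DMSO.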

Test [13] addresses X-box-binding protein 1 (Homo sapiens) (UniProt P17861). Kind of test: ATG_Xbp1_CIS: Attagene CIS-FACTORIAL HepG2 Assay for human X-box Binding Protein 1 (XBP1) (AID 2282972). Conditions: HepG2 XBP1 cis-element reporter, Attagene multiplex; actives raise or lower the signal. The procedure, abridged: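 Changes in reporter transcript abundance, read by RT-PCR and capillary electrophoresis, reflect endogenous transcription factor activity. Transfected HepG2 cells received compound for 24 hours; DMSO defined baseline for bidirectional analysis.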

Test [14] concerns the target Nuclear respiratory factor 1 (Homo sapiens) (UniProt Q16656). Kind of test: ATG_NRF1_CIS: Attagene CIS-FACTORIAL HepG2 Assay for human Nuclear Respiratory Factor 1 (NRF1) Orphan Gene (AID 2282987). Conditions: HepG2 NRF1 cis-element reporter, Attagene multiplex; actives raise or lower the signal. In a few lines: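 Endogenous factor activity was captured via cis-element-driven reporter transcripts in HepG2 cells. Following 24 h chemical treatment, transcripts were quantified by RT-PCR and capillary electrophoresis.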

For test [15], the target named is Myc proto-oncogene protein (Homo sapiens) (UniProt P01106). Kind of test: ATG_Myc_CIS: Attagene CIS-FACTORIAL HepG2 Assay for human Myelocytomatosis (Myc) Proto-Oncogene Transcription Factor (AID 2282990). Conditions: HepG2, Attagene cis-reporter transcription factor activity; actives raise or lower the signal. In a few lines: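 Multiplexed cis-reporter transcription in HepG2 cells after 24 h chemical treatment. Reporter mRNA measured by RT-PCR and capillary electrophoresis fluorescence; activity fitted bidirectionally against DMSO control.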

Test [16] is described as follows: ATG_NRF2_ARE_CIS: Attagene CIS-FACTORIAL HepG2 Assay for human Nuclear Factor Erythroid 2 Related Factor 2 (NFR2) response to Antioxidant Response Elements (ARE) (AID 2282992). Conditions: HepG2 Attagene ARE/NRF2 reporter, transcription factor activity; actives raise or lower the signal. In a few lines:
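Using transiently transfected HepG2 cells exposed for 24 h, reporter mRNA levels were determined by RT-PCR with fluorescent primer extension and capillary electrophoresis, analysed for gain or loss of signal against DMSO.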

Test [17] in a line: ATG_Oct_MLP_CIS: Attagene CIS-FACTORIAL HepG2 Assay for human Octamer-Binding Transcription Factor (Oct) (AID 2282993). Conditions: HepG2 Attagene cis-factorial Oct reporter, mRNA; actives raise or lower the signal. In a few lines: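 HepG2 cells transiently transfected with cis-element-driven reporter transcription units (endogenous TF activity); 24 h compound exposure. Reporter mRNA quantified by RT-PCR, 6-FAM labelling, HpaI digestion and capillary electrophoresis; bidirectional fit versus DMSO baseline.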

For test [18], the target named is Cellular tumor antigen p53 (Homo sapiens) (UniProt P04637). Kind of test: ATG_p53_CIS: Attagene CIS-FACTORIAL HepG2 Assay for human p53 Transcription Factor (AID 2282994). Conditions: HepG2 p53 cis-element reporter, Attagene mRNA; actives raise or lower the signal. The procedure, abridged: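 In HepG2 cells, reporter transcription units under cis-regulatory promoters were transiently introduced. Following 24 h treatment, RNA was processed to labelled, digested cDNA fragments read by capillary electrophoresis; fitting was bidirectional versus DMSO.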

The nature of test [19]: ATG_TA_CIS: Attagene CIS-FACTORIAL HepG2 Assay for human TA Basal Promoter (AID 2282964). Conditions: HepG2 Attagene CIS-factorial TA basal promoter reporter; actives raise or lower the signal. In a few lines: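 HepG2 cells transiently transfected with multiple reporter units under cis promoter elements, reporting endogenous transcription factor activity; this endpoint tracks the TA basal promoter as background control. Reporter mRNA after 24 h dosing measured by RT-PCR/capillary electrophoresis; bidirectional fits versus DMSO.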

Test [20] can be described thus: ATG_VDRE_CIS: Attagene CIS-FACTORIAL HepG2 Assay for human Vitamin D Receptor Element (VDRE) (AID 2282968). Conditions: HepG2 VDRE cis-reporter transcription, actives raise or lower the signal. The procedure, abridged:
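Steps: transfect HepG2 with multiple reporter transcription units; dose chemicals 24 h; isolate RNA; RT-PCR; label with 6-FAM primer extension; HpaI digest; capillary electrophoresis. Curves fitted both directions against DMSO.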

Molecules are shown by their SMILES. Activity calls are given as the source filed them. How the source made its calls: active means hit-call score of the fitted dose curve at least 0.9, where 1 is the maximum; inactive means score below 0.9.

By AC50 is commonly meant the concentration giving half of the maximal activity seen.

Hypoxia-inducible factor 1-alpha (Homo sapiens), sequence (Q16665 whole entry, looked up): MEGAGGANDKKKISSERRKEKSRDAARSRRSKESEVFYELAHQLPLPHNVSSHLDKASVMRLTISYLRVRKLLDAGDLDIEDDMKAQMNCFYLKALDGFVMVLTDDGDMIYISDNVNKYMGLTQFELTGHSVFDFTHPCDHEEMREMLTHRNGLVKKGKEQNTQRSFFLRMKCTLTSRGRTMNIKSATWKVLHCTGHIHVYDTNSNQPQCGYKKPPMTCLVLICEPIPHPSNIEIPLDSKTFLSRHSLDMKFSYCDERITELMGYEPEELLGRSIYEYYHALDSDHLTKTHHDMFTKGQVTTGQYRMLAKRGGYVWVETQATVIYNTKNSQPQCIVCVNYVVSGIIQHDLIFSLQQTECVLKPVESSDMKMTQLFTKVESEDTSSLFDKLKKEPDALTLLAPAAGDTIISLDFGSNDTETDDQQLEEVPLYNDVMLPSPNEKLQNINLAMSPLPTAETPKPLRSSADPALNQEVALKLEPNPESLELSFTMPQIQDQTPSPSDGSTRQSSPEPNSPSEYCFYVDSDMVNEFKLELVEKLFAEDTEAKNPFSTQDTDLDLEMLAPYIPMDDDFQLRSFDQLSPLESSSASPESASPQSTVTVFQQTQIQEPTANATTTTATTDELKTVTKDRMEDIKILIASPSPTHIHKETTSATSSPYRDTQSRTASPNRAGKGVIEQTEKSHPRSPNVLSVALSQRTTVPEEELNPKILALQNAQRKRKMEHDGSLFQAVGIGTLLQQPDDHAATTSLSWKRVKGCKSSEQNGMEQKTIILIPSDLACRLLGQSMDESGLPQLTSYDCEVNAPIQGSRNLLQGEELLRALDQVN
CCAAT/enhancer-binding protein beta (Homo sapiens), sequence (P17676 whole entry, looked up): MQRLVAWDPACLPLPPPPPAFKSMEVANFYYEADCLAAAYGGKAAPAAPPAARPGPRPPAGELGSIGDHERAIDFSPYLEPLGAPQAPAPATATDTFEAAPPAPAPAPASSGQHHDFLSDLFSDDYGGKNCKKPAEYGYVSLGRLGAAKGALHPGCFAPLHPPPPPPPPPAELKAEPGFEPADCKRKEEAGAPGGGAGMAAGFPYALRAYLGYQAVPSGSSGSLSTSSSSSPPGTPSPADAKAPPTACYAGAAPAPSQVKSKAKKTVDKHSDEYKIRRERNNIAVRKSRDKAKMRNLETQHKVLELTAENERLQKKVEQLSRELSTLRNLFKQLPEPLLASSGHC
X-box-binding protein 1 (Homo sapiens), sequence (P17861 whole entry, looked up): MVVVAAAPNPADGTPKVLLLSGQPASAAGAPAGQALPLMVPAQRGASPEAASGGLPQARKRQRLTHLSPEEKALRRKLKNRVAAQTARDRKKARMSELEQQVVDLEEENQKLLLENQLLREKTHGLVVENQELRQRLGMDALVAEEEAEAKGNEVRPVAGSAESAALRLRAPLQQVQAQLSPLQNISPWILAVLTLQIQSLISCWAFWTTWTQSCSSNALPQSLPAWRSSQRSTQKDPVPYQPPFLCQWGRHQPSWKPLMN
Nuclear respiratory factor 1 (Homo sapiens), sequence (Q16656 whole entry, looked up): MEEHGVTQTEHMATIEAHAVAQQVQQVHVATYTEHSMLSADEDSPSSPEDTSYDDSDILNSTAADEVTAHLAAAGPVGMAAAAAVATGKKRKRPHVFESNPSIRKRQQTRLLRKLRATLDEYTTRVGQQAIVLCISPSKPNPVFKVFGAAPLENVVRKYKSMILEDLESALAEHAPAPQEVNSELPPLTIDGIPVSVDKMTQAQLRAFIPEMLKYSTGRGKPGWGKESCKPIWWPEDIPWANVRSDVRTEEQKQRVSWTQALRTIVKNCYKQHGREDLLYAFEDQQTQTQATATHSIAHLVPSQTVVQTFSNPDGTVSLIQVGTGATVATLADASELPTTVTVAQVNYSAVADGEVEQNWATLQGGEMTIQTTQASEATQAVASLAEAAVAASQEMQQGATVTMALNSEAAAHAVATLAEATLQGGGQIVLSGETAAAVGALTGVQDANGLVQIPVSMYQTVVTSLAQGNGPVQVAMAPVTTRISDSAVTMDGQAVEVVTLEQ
Myc proto-oncogene protein (Homo sapiens), sequence (P01106 whole entry, looked up): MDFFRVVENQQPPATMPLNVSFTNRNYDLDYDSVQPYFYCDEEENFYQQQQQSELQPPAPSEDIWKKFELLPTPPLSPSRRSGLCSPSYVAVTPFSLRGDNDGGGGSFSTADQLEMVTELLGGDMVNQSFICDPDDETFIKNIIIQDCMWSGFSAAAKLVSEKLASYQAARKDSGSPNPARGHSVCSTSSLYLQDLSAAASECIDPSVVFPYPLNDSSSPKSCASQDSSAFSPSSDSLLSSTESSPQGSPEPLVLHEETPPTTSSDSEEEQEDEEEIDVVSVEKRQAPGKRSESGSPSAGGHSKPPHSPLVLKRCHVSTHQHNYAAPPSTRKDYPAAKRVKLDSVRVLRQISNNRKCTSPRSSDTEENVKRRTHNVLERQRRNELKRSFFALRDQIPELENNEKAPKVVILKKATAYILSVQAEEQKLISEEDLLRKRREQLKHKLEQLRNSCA
Aryl hydrocarbon receptor (Homo sapiens), sequence (P35869 whole entry, looked up): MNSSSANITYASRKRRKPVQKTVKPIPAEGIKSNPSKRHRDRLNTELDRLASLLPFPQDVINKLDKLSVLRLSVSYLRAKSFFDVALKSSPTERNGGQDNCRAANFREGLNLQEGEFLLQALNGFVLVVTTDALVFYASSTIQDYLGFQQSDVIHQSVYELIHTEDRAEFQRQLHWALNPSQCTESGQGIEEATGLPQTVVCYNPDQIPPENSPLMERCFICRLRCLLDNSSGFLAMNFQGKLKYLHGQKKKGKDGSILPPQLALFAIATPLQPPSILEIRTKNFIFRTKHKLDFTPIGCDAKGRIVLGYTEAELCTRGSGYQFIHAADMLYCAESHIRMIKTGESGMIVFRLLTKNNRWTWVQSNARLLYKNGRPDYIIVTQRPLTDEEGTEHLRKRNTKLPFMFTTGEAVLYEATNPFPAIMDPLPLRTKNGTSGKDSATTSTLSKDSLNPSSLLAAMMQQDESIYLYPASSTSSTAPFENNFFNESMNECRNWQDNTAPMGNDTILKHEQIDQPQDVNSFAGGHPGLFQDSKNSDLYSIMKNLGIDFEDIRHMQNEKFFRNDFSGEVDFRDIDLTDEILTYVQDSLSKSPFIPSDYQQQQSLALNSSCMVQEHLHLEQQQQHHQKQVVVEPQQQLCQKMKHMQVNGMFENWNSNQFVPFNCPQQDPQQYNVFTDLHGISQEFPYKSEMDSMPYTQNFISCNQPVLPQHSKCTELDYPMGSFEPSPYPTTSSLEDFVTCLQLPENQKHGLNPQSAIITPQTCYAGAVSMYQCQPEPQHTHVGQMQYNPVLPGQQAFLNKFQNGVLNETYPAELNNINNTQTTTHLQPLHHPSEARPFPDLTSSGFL
Heat shock factor protein 1 (Homo sapiens), sequence (Q00613 whole entry, looked up): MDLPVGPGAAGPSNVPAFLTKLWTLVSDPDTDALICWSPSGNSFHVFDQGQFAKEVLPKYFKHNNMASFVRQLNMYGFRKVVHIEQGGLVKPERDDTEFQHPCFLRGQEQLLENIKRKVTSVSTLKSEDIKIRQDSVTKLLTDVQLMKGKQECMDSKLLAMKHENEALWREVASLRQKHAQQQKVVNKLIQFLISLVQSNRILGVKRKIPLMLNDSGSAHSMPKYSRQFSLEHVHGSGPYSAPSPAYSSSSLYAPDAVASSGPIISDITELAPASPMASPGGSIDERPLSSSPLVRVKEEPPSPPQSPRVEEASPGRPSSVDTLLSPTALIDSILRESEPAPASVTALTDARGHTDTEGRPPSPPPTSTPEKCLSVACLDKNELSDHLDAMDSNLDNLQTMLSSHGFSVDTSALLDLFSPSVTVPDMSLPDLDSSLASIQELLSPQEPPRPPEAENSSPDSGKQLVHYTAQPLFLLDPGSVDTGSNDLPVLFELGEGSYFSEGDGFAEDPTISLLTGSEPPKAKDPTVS
Cellular tumor antigen p53 (Homo sapiens), sequence (P04637 whole entry, looked up, the tested form may be a part): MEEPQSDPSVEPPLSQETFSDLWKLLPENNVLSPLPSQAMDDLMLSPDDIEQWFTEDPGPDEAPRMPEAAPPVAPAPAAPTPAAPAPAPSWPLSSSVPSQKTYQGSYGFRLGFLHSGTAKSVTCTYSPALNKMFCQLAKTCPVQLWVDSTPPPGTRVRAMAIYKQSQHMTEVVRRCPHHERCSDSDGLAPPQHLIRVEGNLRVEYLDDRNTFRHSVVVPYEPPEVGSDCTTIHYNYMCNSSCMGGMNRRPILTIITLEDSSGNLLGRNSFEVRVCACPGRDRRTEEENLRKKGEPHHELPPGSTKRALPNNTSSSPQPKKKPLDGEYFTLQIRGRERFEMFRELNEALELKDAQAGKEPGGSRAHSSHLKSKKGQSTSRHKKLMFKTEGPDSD
Hepatocyte nuclear factor 6 (Homo sapiens), sequence (Q9UBC0 whole entry, looked up, the tested form may be a part): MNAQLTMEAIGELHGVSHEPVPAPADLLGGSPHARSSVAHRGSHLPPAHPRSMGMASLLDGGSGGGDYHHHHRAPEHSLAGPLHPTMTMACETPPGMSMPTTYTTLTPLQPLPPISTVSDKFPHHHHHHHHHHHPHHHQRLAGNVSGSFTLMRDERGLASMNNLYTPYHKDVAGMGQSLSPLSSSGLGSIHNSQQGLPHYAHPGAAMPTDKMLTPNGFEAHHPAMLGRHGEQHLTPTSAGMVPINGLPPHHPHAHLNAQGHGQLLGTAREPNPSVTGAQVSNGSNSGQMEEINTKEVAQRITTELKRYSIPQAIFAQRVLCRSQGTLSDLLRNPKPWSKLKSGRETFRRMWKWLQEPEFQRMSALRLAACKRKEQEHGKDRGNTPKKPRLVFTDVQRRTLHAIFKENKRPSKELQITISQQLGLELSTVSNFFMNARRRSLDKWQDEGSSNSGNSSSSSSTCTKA

`C=Cc1cccc(CCl)c1`: the compound was called inactive in test [1], in [2], in test [3], in test [4], in test [5] and in [6]. The outcome in test [7], in test [8], in test [9], in test [10], in test [11] and in test [12] was inactive. Moreover, the compound was called inactive in test [14], in test [15] and in test [18]. Besides, the concentration at half-maximal activity (AC50) was 38.5 µM (active) in test [13], 22.4 µM (active) in [16] and 46.2 µM (active) in [17].
`CCOP(=O)(OCC)OCC`: the compound was called inactive in test [1], in test [2], in test [3], in [4], in [5] and in [6]. The compound was classed as inactive in test [9], in test [10], in test [11], in [12], in test [19] and in [20]. For the same compound, the outcome in test [13], in [15], in [16], in test [17] and in test [18] was inactive.
With `CC(C)(O)C#N`, the result in test [1], in [2], in test [3], in [4], in [5] and in test [6] was inactive. The compound was called inactive in test [7], in test [8], in test [9], in test [10], in test [11] and in test [12]. Besides, the call in test [20], in [13], in test [14], in test [15], in test [16] and in test [17] was inactive. In addition, the compound was classed as inactive in [18].
Turning to `[Cl-].[Cl-].[Cl-].[Yb+3]`, the compound was called inactive in test [1], in [2], in test [3], in test [4], in [5] and in test [6]. Moreover, the compound was called inactive in [7], in test [10], in test [11], in test [12], in test [19] and in test [20]. For the same compound, the outcome in test [13], in test [14], in test [15], in [16], in test [17] and in test [18] was inactive.
Consider `CC(C)CCCCCCCOC(=O)c1ccccc1C(=O)OCCCCCCCC(C)C`, for which the outcome in test [1], in test [2], in test [3], in test [4], in test [5] and in test [6] was inactive. Besides, the result in test [8], in [10], in test [11], in [12], in [20] and in test [13] was inactive. Besides, the outcome in [14], in test [15], in test [16], in test [17] and in [18] was inactive.
Take `Oc1cc(Cl)ccc1Cl`: the outcome in test [1], in test [2], in test [3], in test [4], in [5] and in test [6] was inactive. Besides, the compound was called inactive in test [7], in [8], in test [9], in test [10], in test [11] and in [12]. Further, the result in test [19], in test [20], in [13], in test [14], in test [15] and in [16] was inactive. Besides, the result in test [17] and in test [18] was inactive.
For `C=CC(=O)OC`, the result in test [1], in [2], in [3], in test [4], in test [5] and in test [6] was inactive. In addition, the compound was classed as inactive in test [8], in test [9], in [10], in test [11], in test [12] and in test [20]. In addition, the outcome in [13], in test [14], in test [15], in [16], in test [17] and in test [18] was inactive.
For the compound `O=C1C=CC(=O)C=C1`, the result in test [1], in test [2], in test [5], in test [6], in [8] and in test [9] was inactive. Further, the compound was classed as inactive in [11], in test [12], in [13], in [15], in test [17] and in test [18]. For the same compound, the half-maximal activity concentration (AC50) in test [3] was 2.15 µM (active); in test [4], 61.2 µM (active); in [16], 57.4 µM (active).
